The list is not random: actives were taken first. Their share in the collection is about 10%.
ALDH1A1 block – blocks purified human ALDH1A1 activity | Potency, µM (titrated, usually from 75.3 µM), inactives show top-dose activity, negative = inhibition, actives largely listed as inhibitors | AID 1030 | 220,000 tested, 7.3% active | Purified ALDH1A1, NADH fluorescence, propionaldehyde substrate | P00352;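 note: potency is the fitted concentration of half-maximal effect; plate controls were no enzyme wells and a reference inhibitor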
Target sequence (P00352 whole entry, looked up): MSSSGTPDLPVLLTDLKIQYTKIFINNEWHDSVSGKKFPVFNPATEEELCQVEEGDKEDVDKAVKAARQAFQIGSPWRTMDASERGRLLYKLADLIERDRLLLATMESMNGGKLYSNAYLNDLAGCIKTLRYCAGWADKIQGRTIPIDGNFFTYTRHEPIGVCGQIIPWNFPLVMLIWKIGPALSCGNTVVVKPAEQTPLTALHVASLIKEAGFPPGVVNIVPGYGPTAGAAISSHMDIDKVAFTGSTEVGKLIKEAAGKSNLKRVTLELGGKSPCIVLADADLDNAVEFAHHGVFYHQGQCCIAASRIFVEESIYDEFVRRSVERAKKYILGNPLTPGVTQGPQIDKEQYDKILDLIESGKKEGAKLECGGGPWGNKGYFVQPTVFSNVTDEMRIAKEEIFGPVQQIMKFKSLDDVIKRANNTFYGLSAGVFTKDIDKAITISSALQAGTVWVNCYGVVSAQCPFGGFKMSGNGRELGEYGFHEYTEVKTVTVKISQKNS
LMNA splice mod – changes lamin A minigene splicing in HeLa cells; HeLa LMNA splicing GFP/RFP minigene ratio, 48 h; Potency, µM (top dose mostly 46.1 µM), for the others: top-dose ratio change, negative = inhibition, actives largely listed as inhibitors; 200,000 tested, 0.01% active; AID 1487; active = well fitted inhibition curve with a large enough effect in the signal ratio, with a control signal flat, not every such curve was filed as active; inconclusive = small, poorly fitted or top-dose-only effect, or effect the other way, or a change in a side signal; the % refers to the signal ratio; note: potency is the fitted concentration of half-maximal effect
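Read-out is the ratio of GFP to DsRed2 object intensity, acquired by 488 nm laser-scanning cytometry on HeLa lamin A-EGFP minigene reporter cells. Compound incubation 48 hrs at 37 °C in Opti-MEM with 2% FBS; DMSO 0.5% final.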
HPGD block – inhibitors of human 15-hydroxyprostaglandin dehydrogenase (HPGD) | Potency, µM, inactives show at the top dose activity change, negative = inhibition, usual class: inhibitors | purified HPGD, NADH fluorescence kinetic, PGE2 substrate | 150,000 tested, 4.3% active | AID 894 | P15428; note: potency is the fitted concentration of half-maximal effect
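NADH formation kinetics: reaction with 30 uM PGE2 and 1 mM NAD+ (final), 20 nM enzyme, Tris-HCl pH 8 with Tween 20, after 15 min compound preincubation at room temperature. Fluorescence change, last versus first of five reads.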
12-hLO inh – 12-hLO (ALOX12) enzyme inhibition; P18054; purified 12-hLO, xylenol orange hydroperoxide absorbance; Potency, µM (series often up to 57.1 µM), for inactives: top-dose activity change, negative = inhibition, usual class: inhibitors; 150,000 tested, 0.12% active; AID 1452; active = well fitted inhibition curve with a large enough effect; inconclusive = small, poorly fitted or top-dose-only effect; note: potency is the fitted concentration of half-maximal effect; nearly all actives have a fitted effect of over 55% in size
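150 nM 12hLO, 25 mM Hepes pH 7.0 + 0.01% Triton X-100; cpd preinc 15 min RT; 40 uM arachidonic acid, 30 min RT; Fe-XO 30 min; A573/A405 ratio as read-out.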
PNC assembly inh – blocks assembly of the perinucleolar compartment. PC3M PTB-GFP, PNC prevalence imaging, 16 h; stronger effect = lower value. activity change (PNC), negative = inhibition, % at 10 µM. 140,000 tested, 3.1% active;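 active = readout at or below -70, meaning at least 70% loss of cells showing the perinucleolar compartment, a nuclear body marking cancer cells; inconclusive = readout between -30 and a set limit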;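 note: plate controls were DMSO wells for no effect and camptothecin positive control wells for full effect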
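PC3M cells stably expressing PTB-GFP, 750–1000 cells/well, treated 16 h at 37 °C with compound (23 nl of library stock), in duplicate. After paraformaldehyde fixation and Hoechst stain, imaged at 20x; PNC prevalence scored by image analysis.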
An asterisk follows results filed as active; ? = inconclusive; . = no result shown; [ ] = another dose, or the depositor's remark. Unless noted, calls come from the whole dose curve; as a rule, active = well fitted inhibition curve with a large enough effect (not every such curve was filed as active); inconclusive = small, poorly fitted or top-dose-only effect, or another doubt; inactive = no such curve, though single readings can be large or run the other way. Unless noted, % is set by controls: 0 for no effect and ±100 for the full control effect.

SMILES | ALDH1A1 block | LMNA splice mod | HPGD block | 12-hLO inh | PNC assembly inh
C[C@@]12C=CC(=O)C=C1CCC1C3CC(O)[C@@](O)(C(=O)CO)[C@]3(C)CC(O)[C@]12F (stereo partly specified) | 5% | ? | -6% | -1% | .
COc1ccc2cc(C(c3nnnn3Cc3ccccc3)N3CCCCCC3)c(=O)[nH]c2c1 (stereo unspecified) | 14µM* | 13% | -8% | -16% | 2
CCc1ccc(NC(=O)c2nc3nc(C)cc(C(F)F)n3n2)cc1 | . | 0%[46 µM] | . | . | .
COc1cccc(OC)c1C(=O)N1CCN(Cc2ccncc2)CC1 | 14µM* | -3% | -3% | -4% | -23
Cc1cccc(Cn2ccc(NC(=O)c3ccc4c(c3)OCO4)n2)c1 | -4% | . | . | . | .
COc1cc(OC)c(C2CC(=O)N3CN(c4ccccc4)CSC3=C2C#N)cc1OC (stereo unspecified) | 8.9µM* | 7% | 10µM* | -22% | 12
CC(=O)c1cccc(NC(=S)NC(=O)c2ccc(Br)cc2)c1 | -7% | ? | -11% | 2% | 9
CCc1nnc(NC(=O)CCNC(=O)c2ccccc2Cl)s1 | 2% | -18%[46 µM] | . | . | .
COCCNc1ncnc2ccc(-c3ccoc3)cc12 | ? | 5% | . | . | .
O=C(COc1ccc(Cl)cc1)OCc1cc(=O)n2nc(C3CCCCC3)sc2n1 | . | 3%[46 µM] | . | . | .
Cc1ccc2nc(N3C(=O)C(O)=C(C(=O)c4cc5ccccc5o4)C3c3cccs3)sc2c1 (stereo unspecified) | 20µM* | ? | -28% | ? | ?
Nc1ccc(C23CC4CC(CC(O)(C4)C2)C3)cc1 | ? | 5% | 2% | -1% | 24
CC(C)(C)C(=O)NC(=S)N1CCc2ccccc21 | 11µM* | 26%[46 µM] | . | . | .
Cn1nnnc1SCC1=C(C(=O)O)N2C(=O)C(NC(=O)C3CC3c3ccccc3)C2SC1 (stereo unspecified) | 10µM* | -6%[46 µM] | . | . | .
CC(C)c1cnc2c(c1SCC(=O)Nc1ccc(C(N)=O)cc1)c(=O)n(C)c(=O)n2C | . | -6%[46 µM] | . | . | .
CC1=CC(=O)NS(=O)(=O)O1 | 7% | . | -7% | -3% | .
O=[N+]([O-])c1cccc(Cl)c1CSc1ccccn1 | 20µM* | 1%[46 µM] | . | . | .
Nn1cc(-c2ccccc2)nc1SCC(=O)NCCc1ccccc1 | 3.2µM* | -1%[46 µM] | . | . | .
C=COCCNC(=O)Nc1ccc(Cl)c(Cl)c1 | -1% | ? | 20µM* | -9% | 25
Cc1onc(-c2c(Cl)cccc2Cl)c1C(=O)NC(=S)Nc1sc2c(c1C(N)=O)CCC(C)C2 (stereo unspecified) | 19µM* | -12% | -5% | 1% | 4
COc1ccc(NS(=O)(=O)c2cccc(Cl)c2Cl)cc1S(=O)(=O)N1CCCCC1 | 0.35µM* | ? | -3% | -4% | 10
CCC1CCCCN1C(=O)COc1ccccc1NC(C)=O (stereo unspecified) | 3.5µM* | 8%[46 µM] | . | . | .
O=C(NC1CC(=O)N(c2ccccc2)C1)c1ccc(S(=O)(=O)N2CCOCC2)cc1 (stereo unspecified) | . | -1%[46 µM] | . | . | .
CCOC(=O)[C@H](CCc1ccccc1)N[C@@H](C)C(=O)N1[C@H](C(=O)O)C[C@H]2CCC[C@@H]21 | 3%[20.9 µM] | 11% | 1% | 0%[25.6 µM] | .
O=C(CSc1nnnn1C1CCCC1)N1CCN(C(=O)c2ccco2)CC1 | 14µM* | -17% | -2% | 2% | 42
Cn1ccc2cc(S(=O)(=O)N3CCC(C(=O)NCCc4ccccc4)CC3)ccc21 | . | 0%[46 µM] | . | . | .
O=S(=O)(c1ccccc1F)N1CCN(Cc2nc3ccccc3[nH]2)CC1 | 11µM* | 5% | -7% | -16% | 41
CCc1cc2cc(C)ccc2nc1SCC(=O)Nc1cc(C)on1 | 7% | -7% | -15% | 2% | ?
Nn1cc(Br)c(=O)[nH]c1=O | 3% | . | . | . | .
N#Cc1nc(COc2ccccc2F)oc1NCCc1ccccc1 | -10% | ? | 13µM* | 1% | ?

Compound activity: PubChem BioAssay, National Center for Advancing Translational Sciences (NCATS)
